This is a sample that favours compounds with a hit; in the whole collection about 1.6% have one here.
KCNQ2 block – blocks the rat KCNQ2 potassium channel | hit rate 1.1% among 310,000 | B-score at 10 µM | CHO-K1 KCNQ2, FluxOR thallium flux, 20 min; stronger effect = lower value;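 active = fluorescence ratio B-score at most minus 3 library SDs, with starting brightness B-score within 2 library SDs, cut at about -5.5 in these data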
KCNQ2 pot – enhances the rat KCNQ2 potassium channel | O88943 | CHO-K1 KCNQ2, FluxOR thallium flux fluorescence; stronger effect = higher value | B-score at 10 µM | hit rate 0.54% among 310,000 | AID 2239;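 active = fluorescence ratio B-score at least 3 SD of library B-scores, with initial fluorescence B-score within 3 of them, cut at about 5.3 in these data; same plate scores as AID 2156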;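 note: B-score of peak minus minimum over baseline fluorescence ratio after K+ and Tl+ stimulus; positive B-score means potentiation of KCNQ2 with more thallium influx and brighter signal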
Kir21 confirm – confirmation of mouse Kir2.1 potassium channel inhibitors. shares compounds with KCNQ2 pot. Kir2.1-expressing cells, FluxOR thallium flux fluorescence; stronger effect = lower value. Tl flux remaining, % of negative control (stronger effect = lower value), % at 10 µM. hit rate 41% among 2,300. AID 2032;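 active = Primary-screen hit whose thallium flux fell at least 3 control SD below untreated wells in both duplicates, with normal baseline fluorescence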;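 note: 0% = blank wells without stimulus and 100% = stimulated no-compound controls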
Target sequence (P35561 whole entry, looked up): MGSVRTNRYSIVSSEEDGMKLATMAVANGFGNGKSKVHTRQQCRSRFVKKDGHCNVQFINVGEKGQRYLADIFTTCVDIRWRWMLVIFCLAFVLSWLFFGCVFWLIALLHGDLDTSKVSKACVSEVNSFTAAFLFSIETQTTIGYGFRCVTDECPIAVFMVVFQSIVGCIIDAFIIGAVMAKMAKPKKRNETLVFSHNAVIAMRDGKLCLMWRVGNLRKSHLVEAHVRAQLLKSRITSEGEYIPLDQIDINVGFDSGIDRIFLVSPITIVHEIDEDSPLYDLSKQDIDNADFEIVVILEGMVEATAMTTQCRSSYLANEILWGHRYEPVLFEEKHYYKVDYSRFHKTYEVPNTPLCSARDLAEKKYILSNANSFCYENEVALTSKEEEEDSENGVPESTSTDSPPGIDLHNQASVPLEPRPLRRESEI
HEK293 ctr – alters thallium flux in parental HEK293 cells, Kir2.1 counter-screen | FluxOR thallium flux fluorescence; 0% = unstimulated blank wells | hit rate 19% among 2,300 | FluxOR signal as % of negative control (100 = no effect), % at 10 µM | shares compounds with KCNQ2 pot | AID 2105;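 active = dye signal at least 3 control SD above or below untreated wells in both duplicates, raw fluorescence within 3, either direction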;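 note: percent is based on the flux ratio of peak minus minimum fluorescence over baseline F0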
CHO-K1 ctr – alters thallium flux in parental CHO-K1 cells, KCNQ2 counter-screen | shares compounds with KCNQ2 pot | activity increase over 3SD of controls, % at 10 µM | hit rate 43% among 1,200 | FluxOR thallium flux fluorescence; zero = vehicle mean+3SD, 100% = vehicle-minus-blank window;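 active = signal rise of at least 3 SD above the untreated control mean, in both duplicate wells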;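 note: counter screen of KCNQ2 potentiator hits so any rise reflects channel-independent effects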
KCNQ1 sel pot – human KCNQ1 counter-target activity of KCNQ2 potentiators; shares compounds with KCNQ2 pot; CHO KCNQ1 stable, FluxOR thallium flux fluorescence; beyond 3SD, as % of vehicle-control signal; activation over 3SD threshold, % at 10 µM; hit rate 28% among 1,200;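 active = fluorescence ratio rise of at least 3 SD of vehicle wells above their mean, in both replicate wells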;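 note: 0% = vehicle mean plus 3 SD and 100% = vehicle minus unstimulated blank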
KCNQ2 pot conf – rat KCNQ2 channel potentiator confirmation; CHO-KCNQ2 cells, FluxOR thallium flux fluorescence; AID 2287; potentiation, less the hit threshold, % at 10 µM; shares compounds with KCNQ2 pot; hit rate 68% among 1,200;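 active = fluorescence ratio rising 3 SD or more over the vehicle control mean in both replicates, plus primary screen hit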;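 note: peak minus minimum thallium fluorescence divided by baseline after K/Tl stimulus; 0% = vehicle mean plus 3 SD and 100% = vehicle minus unstimulated blank difference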
Kir21 spec – tests whether KCNQ2 potentiators also affect mouse Kir2.1; shares compounds with KCNQ2 pot; activity over 3SD threshold, % at 10 µM; HEK293 Kir2.1, FluxOR thallium flux fluorescence; hit rate 2% among 1,200;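 active = fluorescence ratio rise of at least 3 SD above the vehicle-control mean, seen in both replicates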;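 note: 0% = vehicle mean plus 3 SD and 100% = vehicle minus no-stimulus blank window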
KCNQ2 W236L pot – rat KCNQ2 W236L mutant potentiation by KCNQ2 potentiators | shares compounds with KCNQ2 pot | CHO KCNQ2-W236L, automated patch clamp current | current increase over 3SD of negative controls (%), stronger effect = higher value, % at 25 µM | hit rate 10% among 940;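 active = current increase at least 3 SD of the untreated controls above them in both duplicate recordings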
* hit, by the source's call; i = inactive; . = not tested or not shown.

SMILES	KCNQ2 block	KCNQ2 pot	Kir21 confirm	HEK293 ctr	others
CCCNC(=O)c1nnsc1S(=O)c1ccc(Cl)cc1 (configuration not stated)	-6.84*	-6.84	73.5%*	i
O=c1cc2c(nn1Cc1c(Cl)cccc1Cl)-c1ccccc1CC2	i	1.58	.	.
COc1ccc(-c2cc(=O)oc3c(O)c(O)ccc23)cc1	i	1.4	.	.
Cc1ccc([N+](=O)[O-])cc1NC(=O)CN(C(=O)c1ccccc1Cl)C1CCCCC1	i	.	.	.
CCCn1nc(NC(=O)CC(C)C)c2cc3cccc(C)c3nc21	i	5.35*	i	i	CHO-K1 ctr=-18.6;KCNQ1 sel pot=-32.1;KCNQ2 pot conf=-19.8;Kir21 spec=-41.2
CCCCCC(=O)Cc1cc(O)cc2c1C(=O)Oc1cc(O)c(C(=O)O)c(CCCCC)c1O2	i	7.51*	i	i	CHO-K1 ctr=-7.6;KCNQ1 sel pot=42.7*;KCNQ2 pot conf=8.8*;Kir21 spec=-21.2;KCNQ2 W236L pot=i
N#Cc1c(C(F)(F)F)cc(-c2ccc(Cl)cc2)[nH]c1=O	i	6.47*	i	i	CHO-K1 ctr=0.0*;KCNQ1 sel pot=-12.3;KCNQ2 pot conf=10.8*;Kir21 spec=-38.4;KCNQ2 W236L pot=i
COc1ccc(C2c3ccc4ccccc4c3Oc3ncn(CCCN(C)C)c(=N)c32)cc1 (configuration not stated)	-6.14*	-6.14	36.5%*	i
Cn1c(-c2csc(-c3cccc(C(F)(F)F)c3)n2)n[nH]c1=S	i	.	.	.
O=C(CCNS(=O)(=O)c1ccccc1F)N1CCN(S(=O)(=O)c2cccc(F)c2)CC1	i	.	.	.
O=C(CC1CC2CCC1C2)NCCc1ccc(Cl)cc1 (configuration not stated)	i	5.92*	.	.	CHO-K1 ctr=-0.3;KCNQ1 sel pot=-16.7;KCNQ2 pot conf=0.8*;Kir21 spec=-74.7;KCNQ2 W236L pot=i
Cc1nc(Cl)sc1C(=O)Nc1ccc(C(C)(C)C)cc1	i	.	.	.
C#CCn1c(=NC(=O)CSC(C)=O)sc2cc(F)ccc21	i	20.3*	i	i	CHO-K1 ctr=-4.8;KCNQ1 sel pot=-20.9;KCNQ2 pot conf=62.3*;Kir21 spec=-33.8;KCNQ2 W236L pot=36.2%*
CCOC(=O)Nc1ccc2c(c1)N(C(=O)N(CC)CC)c1ccccc1CC2	i	.	.	.
CC(C)C[C@H](NC(=O)N1CCn2c1nc1ccccc12)C(=O)NCCc1ccccc1	i	.	.	.
COc1cccc(NC(=O)COC(=O)Cc2ccc(Cl)cc2)c1	i	0.88	.	.
COc1ccccc1N(CC(=O)NCCSCc1ccc(Cl)cc1)S(C)(=O)=O	i	0.05	.	.
COCCn1c(CN2CCN(C(c3ccccc3)c3ccccc3)CC2)nc2c1c(=O)n(C)c(=O)n2C	i	5.9*	i	i	CHO-K1 ctr=-2.8;KCNQ1 sel pot=-16.7;KCNQ2 pot conf=-16.6;Kir21 spec=-23.6
Cc1cc(/C(O)=C2\C(=O)C(=O)N(CCN(C)C)C2c2ccncc2)ccc1OCc1ccccc1 (configuration not stated)	i	.	.	.
Cc1c(C)c2ccc(OC(C)C(=O)NCCN3CCOCC3)c(C)c2oc1=O (configuration not stated)	i	.	.	.
O=C(NC(=S)N1CCN(c2nc(-c3ccccc3)cs2)CC1)c1cncc(Br)c1	i	16.7*	i	247.0%*	CHO-K1 ctr=-10.8;KCNQ1 sel pot=-14.3;KCNQ2 pot conf=18.1*;Kir21 spec=-26.2;KCNQ2 W236L pot=i
Nc1ccc2c(c1)nc(Cc1ccccc1)n2CCO	i	.	.	.
COc1cc(Cl)ccc1OCc1cc(C(=O)NCC(C)c2ccccc2)no1 (configuration not stated)	i	.	.	.
COc1cc2c(=O)n(CCC(=O)NCC3CCCO3)c(=O)n(CC(=O)Nc3ccc(C)cc3C)c2cc1OC (configuration not stated)	i	0.03	.	.
O=C(CSc1ccc(F)cc1)Nc1ccccc1N1CCOCC1	i	.	38.0%*	i
SMILES	KCNQ2 block	KCNQ2 pot	Kir21 confirm	HEK293 ctr	others
Cc1ccc(-c2nnc(SCc3ccc(C#N)cc3)n2Cc2ccco2)cc1	i	.	.	.
Cc1c(C)n(C(=O)CN2CCC(C(N)=O)CC2)c2ccccc12	i	.	.	.
CCC(C)NCCOCCOc1ccccc1-c1ccccc1 (configuration not stated)	i	.	44.5%*	i
Cc1cc(Cl)cc(Br)c1OCCCNCC(C)O (configuration not stated)	i	1.31	27.0%*	i
CCOC(=O)c1c(-c2cccs2)csc1NC(=O)c1ccncc1	i	0.91	.	.
CCOc1cc(N2CCOCC2)c(OCC)cc1NC(=O)Cc1cccc2ccccc12	i	8.23*	i	i	CHO-K1 ctr=2.4*;KCNQ1 sel pot=25.9*;KCNQ2 pot conf=9.3*;Kir21 spec=-41.1;KCNQ2 W236L pot=i
CC(=O)c1cccc(NC(=O)CN(C2CCCCC2)S(C)(=O)=O)c1	i	0.14	.	.
NC(=O)C1CCN(C2=C(NS(=O)(=O)c3ccccc3)C(=O)c3ccccc3C2=O)CC1	i	0.24	.	.
COc1ccccc1NC(=O)CN1CCN(CC(=O)Nc2ccc(S(N)(=O)=O)cc2)CC1	i	.	.	.
CCCc1cc(-c2n[nH]c(=S)n2CC)cs1	i	0.01	.	.
COc1ccc(NC(=O)Nc2ccc(N(C)C)cc2)cc1	i	0.98	.	.
CSc1nnc(NC(=O)c2nc(S(=O)(=O)Cc3cccc(C)c3)ncc2Cl)s1	i	13.4*	.	.	CHO-K1 ctr=-9.0;KCNQ1 sel pot=4.6*;KCNQ2 pot conf=83.6*;Kir21 spec=-61.6;KCNQ2 W236L pot=35.3%*
CCN(C(=O)CSc1cc(C)c2ccccc2n1)c1c(N)n(Cc2ccccc2)c(=O)[nH]c1=O	i	0.13	.	.
COc1cccc(CC(=O)Nc2cc(C(F)(F)F)ccc2N2CCCC2)c1	i	5.37*	i	i	CHO-K1 ctr=-14.7;KCNQ1 sel pot=-21.9;KCNQ2 pot conf=-0.8;Kir21 spec=-32.5;KCNQ2 W236L pot=i
Cc1ccc(C(=O)Nc2ccc(S(=O)(=O)N3CCOCC3)cc2)cc1C	i	0.05	.	.
CC(C)C(NS(=O)(=O)c1cccc2nsnc12)C(=O)N1CCc2ccccc2C1 (configuration not stated)	i	.	.	.
CC(=O)NNC(=S)NC(=O)C(c1ccccc1)c1ccccc1	i	.	.	.
COc1ccc(CNc2cccc(C)n2)c(O)c1	i	.	.	.
Cc1ccc(Cl)c(OCC(=O)OC(C)C(=O)NC2CC2)c1 (configuration not stated)	i	.	.	.
Cc1ccc2cccc(OCc3cccc([N+](=O)[O-])c3)c2n1	i	.	.	.
CCOC(=O)C1(CC2CC2)CCN(Cc2ccc(C(=O)OC)cc2)CC1	i	.	.	.
S=C(NCCN1CCCCC1)Nc1ccc(Br)cc1	i	0.02	.	.
COc1ccc(CN(C)CC2CCCN(CCc3ccc(F)cc3)C2)cc1OC (configuration not stated)	i	.	62.0%*	i
